Only some compounds are listed: those with a hit (about 6.9% of all), similar ones and a draw of the others.
CSC inhib: cancer stem cell inhibition; inhibition, % at 7.5 µM; hit rate 1.1% among 300,000; cancer stem cell-like cells viability, luminescence; in the data active = inhibition above about 75%; inconclusive = no clear call, values can overlap the other calls; tested in HMLE shEcad cells
SKKanGAS inh: blocks kanamycin growth of S. pyogenes SKKanGAS strain | AID 1662 | inhibition, % at 7.5 µM | hit rate 1.3% among 300,000 | BacTiter-Glo, 6 h;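 active = mean replicate score, as percent of positive control median, at least 50; inconclusive = mean below 50 but one replicate at or above 50; inactive = mean and every replicate below 50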;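 note: strain carries kanamycin resistance gene driven by streptokinase promoter and grows in 40 µg/ml kanamycin; loss of luminescence reflects streptokinase promoter inhibition or plain growth inhibition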
Beta apoptosis: beta cell apoptosis inhibition; protection from apoptosis, % (no concentration beside the values); hit rate 0.8% among 300,000; AID 435005; INS-1E cytokine-induced death, ATP luminescence, 48 h; percent of positive-control rescue, neutral wells zero;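 active = Every replicate reaches about 75%, or at least half do and their mean reaches it too, limit read from the data; inconclusive = At least half of replicates reach the limit but their mean does not; inactive = Under half of replicates reach the limit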;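 note: higher means more ATP so stronger rescue from cytokine killing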
MPTP inh: inhibitors of mitochondrial permeability transition pore; hit rate 1.4% among 360,000; isolated mouse mitochondria, Ca2+ swelling absorbance, 30 min; inhibition, % at 10 µM; AID 602449;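 active = inhibition of 50% or more, scaled per plate between neutral and stimulator controls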
Mdm2-MdmX inh: inhibitors of human Mdm2/MdmX interaction | O15151+Q00987 | SaOS-2 split-luciferase Mdm2/MdmX complementation, luminescence | inhibition, % at 8 µM | hit rate 3% among 330,000;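 active = inhibition of at least 50% at 8 µM in the primary screen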
NR3A LBD binder: modulates the human NR3A ligand-binding domain. NR3A LBD differential scanning fluorimetry, Tm shift; 0% = protein alone, 100% = glycine-bound protein. Tm shift relative to glycine control, % at 25 µM. hit rate 2.5% among 340,000;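 active = melting temperature shift of at least 10% of the positive control shift, at one fixed dose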
Mdm2 MdmX conf: human Mdm2/MdmX binding inhibition, confirmed | shares compounds with Mdm2-MdmX inh | hit rate 55% among 10,000 | inhibition, % at 8 µM | AID 489028 | luminescent assay; in the data active = inhibition above about 40%
FLuc counter: inhibits full-length luciferase, flagging false Mdm2/MdmX hits | SaOS-2 full-length luciferase counterscreen, luminescence | hit rate 77% among 6,200 | shares compounds with Mdm2-MdmX inh | inhibition, % at 8 µM;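 active = mean inhibition at 8 µM reaching about 37%, which flags the compound as non-specific, limit read from the data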;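 note: p53-null SaOS-2 cells with luciferase driven by a doxycycline-inducible promoter; compound on cells about two nights before reading with doxycycline added after day one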
Of the large screens only hits and unclear results are named; the others gave an inactive call (follow-up assays come after a bar, where shown).

CC(NC(=O)COC(=O)CN1C(=O)NC2(CCCC2)C1=O)c1ccc(F)cc1 (centres undefined)	none (no result: CSC inhib, SKKanGAS inh, Beta apoptosis, Mdm2-MdmX inh)
COc1ccc(CNc2cccnc2)c(OC)c1OC	none (no result: CSC inhib, SKKanGAS inh, Beta apoptosis, Mdm2-MdmX inh)
CCCC(=O)N1CCN(c2ccc(NC(=O)c3cc4ccccc4o3)cc2Cl)CC1	CSC inhib 90, Mdm2-MdmX inh 100 | Mdm2 MdmX conf 59 | FLuc counter inactive
CC1(C)C=Cc2c(c3c(c4c(=O)c(-c5ccc(O)cc5)coc24)OC(C)(C)CC3)O1	CSC inhib 100.2, Mdm2-MdmX inh 75.5 | Mdm2 MdmX conf inactive
Cc1ccccc1C(=O)Nc1ccc(-c2nc3ccc(C(=O)c4ccccc4)cc3[nH]2)cc1	CSC inhib 84, Mdm2-MdmX inh 67, NR3A LBD binder 17 | Mdm2 MdmX conf inactive | FLuc counter 46
COc1cccc(-c2nnc(NC(=O)c3ccc(Cl)s3)o2)c1	SKKanGAS inh 96, Mdm2-MdmX inh 61 (no result: Beta apoptosis) | Mdm2 MdmX conf inactive
Cc1ccc(-c2ccc(S(=O)(=O)Nc3cccnc3)cc2)cc1	none (no result: Beta apoptosis)
COc1cnc(-c2ccccn2)nc1Oc1ccc(Cl)c2ccccc12	SKKanGAS inh 93, Beta apoptosis 97, Mdm2-MdmX inh 52 | Mdm2 MdmX conf inactive
CCCC(=O)NC(c1ccccc1)c1ccc2cccnc2c1O (centres undefined)	CSC inhib 108, Beta apoptosis 99, Mdm2-MdmX inh 79 | Mdm2 MdmX conf 89 | FLuc counter 49
COc1cccc(/C=C2\SC(=S)N(CCCC(=O)N3CCCC3)C2=O)c1	Mdm2-MdmX inh 84 | Mdm2 MdmX conf 46 | FLuc counter inactive
O=C(NCCC1=CCCCC1)c1c(O)nc2sccn2c1=O	Mdm2-MdmX inh 79.9 | Mdm2 MdmX conf 57.2 | FLuc counter 67.5
O=C(Nc1cc(=O)[nH]c(=O)[nH]1)c1cc(Cl)ccc1Cl	Mdm2-MdmX inh 64.0 | Mdm2 MdmX conf 55.9 | FLuc counter 58.3
COc1ccc(N/N=C(/N=Nc2nc(C)cc(=O)[nH]2)c2ccccc2)cc1	Beta apoptosis 91, Mdm2-MdmX inh 54 | Mdm2 MdmX conf 77 | FLuc counter inactive
O=C1c2ccccc2C(=O)C2OC12 (centres undefined)	Mdm2-MdmX inh 72 (no result: MPTP inh, NR3A LBD binder) | Mdm2 MdmX conf inactive | FLuc counter 44
COc1ccc(C2CC(c3cccc(Br)c3)=NN2c2ccc(S(N)(=O)=O)cc2)cc1 (centres undefined)	Mdm2-MdmX inh 57.0, NR3A LBD binder 27.0 (no result: CSC inhib, SKKanGAS inh, Beta apoptosis) | Mdm2 MdmX conf inactive
COc1ccc(S(=O)(=O)N2CCCCC2)cc1NC(=O)COC(=O)c1ccco1	none (no result: SKKanGAS inh)
CCCCCCSc1ccc(-c2nc3cc(C)ccn3c2NC2CCCCC2)cc1	Mdm2-MdmX inh 50.6 (no result: SKKanGAS inh) | Mdm2 MdmX conf inactive
COc1cc(-c2cc(C(=O)Nc3ccccc3N3CCOCC3)c3ccccc3n2)cc(OC)c1OC	none
N#Cc1c(N)n(C2OC(CO)C(O)C2O)c2ncnc(N)c12 (centres undefined)	none (no result: CSC inhib, SKKanGAS inh, Beta apoptosis, Mdm2-MdmX inh)
Clc1cccc(Cl)c1CSc1nnc(-c2ccncc2)s1	Mdm2-MdmX inh 77.9 | Mdm2 MdmX conf inactive
COC(=O)c1sc(=S)n(-c2cc(F)ccc2F)c1N	none
CCCCC(=O)NC(c1ccccc1Cl)c1ccc2cccnc2c1O (centres undefined)	CSC inhib 99, SKKanGAS inh 69, Beta apoptosis 106, Mdm2-MdmX inh 80 | Mdm2 MdmX conf 90 | FLuc counter inactive
COc1ccc(-c2csc(NC(=O)c3ccc(S(=O)(=O)N4CCc5ccccc5C4)cc3)n2)c(OC)c1	none (no result: CSC inhib)
Nc1nc(SCc2ccccc2)c2ncn(CCO)c2n1	none (no result: CSC inhib, SKKanGAS inh, Beta apoptosis, Mdm2-MdmX inh)
COc1ccc(S(=O)(=O)Nc2c(NC3CCCCC3)c3ccccc3oc2=O)cc1	none
CCCCC(=O)NC(c1ccco1)c1cc(Cl)c2cccnc2c1O (centres undefined)	CSC inhib 102, SKKanGAS inh 52, Beta apoptosis 104, Mdm2-MdmX inh 63 | Mdm2 MdmX conf 56 | FLuc counter inactive
Cc1ccc(-c2nc3c(c(=O)c4ccccc4n3C)c(=O)n2-c2ccc(F)cc2)cc1	none
CCc1ccc(OCCSc2nc3ccccc3n2CC(=O)O)cc1	none
COc1ccc(N(C)C2=NS(=O)(=O)c3ccccc32)cc1	Mdm2-MdmX inh 52 | Mdm2 MdmX conf 69 | FLuc counter 55
CCOc1ccc2c(c1)C(=O)C(=O)N2CC1COc2ccccc2O1 (centres undefined)	Mdm2-MdmX inh 69 | Mdm2 MdmX conf inactive
CCOc1ccc(C(=O)COc2ccc(NC(C)=O)cc2)cc1	none
CCCOc1ccc(NC(=O)CC2C(=O)N(CC)C(=S)N2CCCN2CCN(Cc3ccccc3)CC2)cc1 (centres undefined)	Mdm2-MdmX inh 81.1 | Mdm2 MdmX conf 46.5 | FLuc counter 65.5
O=C(CCl)Nc1cccc(-c2cnc3ccccc3n2)c1	Mdm2-MdmX inh 97.4 | Mdm2 MdmX conf 99.5 | FLuc counter 55.1
CC1CCCC(C)N1/N=C/c1ccccc1Br (centres undefined)	none
CCCCCCCCCCOC(=O)Cn1c(COc2cccc(C)c2)[n+](C)c2ccccc21	CSC inhib 169, SKKanGAS inh 101, Beta apoptosis 99, Mdm2-MdmX inh 86 | Mdm2 MdmX conf 71 | FLuc counter inactive
Cc1cccc(-c2noc(CN(C)C(=O)c3ccc4c(c3)OCO4)n2)c1	none (no result: Beta apoptosis)
CCCC(=O)NC(c1ccc(OC)cc1)c1ccc2cccnc2c1O (centres undefined)	CSC inhib 119, Beta apoptosis 97, Mdm2-MdmX inh 82 | Mdm2 MdmX conf 78 | FLuc counter 50
CCOc1ccc(NC(=O)CN(C)C(=O)Cc2c(C)nc3ccccc3c2C)cc1OCC	none
O=C(CCl)N(C/C=C/c1ccccc1)c1ccc2c(c1)OCCO2	Mdm2-MdmX inh 79.5 | Mdm2 MdmX conf 66.7 | FLuc counter inactive
COc1ccc(-c2csc(Nc3ncccn3)n2)cc1C	none
CCCN(C(=O)c1cc(S(=O)(=O)N2CCN(CC)CC2)ccc1Cl)C1CCS(=O)(=O)C1 (centres undefined)	none (no result: CSC inhib, SKKanGAS inh, Beta apoptosis, Mdm2-MdmX inh)
CSc1nc2c(cnn2-c2ccc(C)c(C)c2)c(=O)[nH]1	Mdm2-MdmX inh 53 (no result: Beta apoptosis) | Mdm2 MdmX conf inactive
Cc1ccccc1OCC(=O)OCC(=O)c1ccc(OC(=O)c2ccccc2)cc1	none
O=C(NCCC(=O)N(CCc1ccccc1)Cc1ccccc1)c1ccc(Br)cc1	none
COc1cccc(-c2csc3ncnc(Sc4nnnn4C)c23)c1	Mdm2-MdmX inh 97.9 (no result: CSC inhib, SKKanGAS inh) | Mdm2 MdmX conf 79.7 | FLuc counter inactive
OC(CNCc1ccc(Cl)cc1)COc1ccccc1 (centres undefined)	none
Cc1ccc(C(=O)N/N=C/c2ccc(-c3cccc(Cl)c3)o2)cn1	none
CCOc1ccc(NC(=S)NC(=O)c2cncc(Br)c2)cc1	none
CC(=O)Nc1ccc(S(=O)(=O)Oc2ccc3c(c2)C(C)=CC(C)(C)N3)cc1	Mdm2-MdmX inh 98.1 (no result: MPTP inh, NR3A LBD binder) | Mdm2 MdmX conf 78.9 | FLuc counter inactive
Cc1c(O)ccc(C(=O)CN2CCN(c3ccc(F)cc3)CC2)c1O	none

Screening data: PubChem, several laboratories
